Experimental data from ChEMBL document CHEMBL3988442, “University of Dundee, Small-Polar-MMV Screening Library” (2021).
About 960 (1.5%) of roughly 66,000 compounds showed an effect of 50% or more. For the sample, strong results were picked, then their nearest neighbours and some compounds at random.

Tested on: Trypanosoma brucei
Experiment: Trypanosoma brucei 72 hour study
Assay type: functional, organism-based
Design: scale not given: in the data most compounds retested in dose-response had high values

`CS(=O)(=O)N1CCN(CC(O)COc2ccc(Cl)cc2)CC1` (configuration not stated) was tested, and the “Percent Effect” value (10 µM) was -47.15%.
With `Cc1csc(CN2CCC[C@]3(C[C@@H](OCC4CC4)CO3)C2)n1.O=C(O)C(F)(F)F` the “Percent Effect” value (30 µM, 30.03 µM) was -17.53%.
`Cc1cc(F)ccc1CN1CCCC(O)(CN2CCCC2)C1` (configuration not stated) was tested, and the “Percent Effect” value (30.3 µM, […]) was 54.93%.
With `Cc1cc(F)ccc1CN1CCC(O)(CN2CCCCC2)C1` (configuration not stated) the “Percent Effect” value (30 µM, 30.03 µM) was -52.45%.
In the case of `OC1(CN2CCCC2)CCCN(Cc2ccc(F)cc2Cl)C1` (configuration not stated), the “Percent Effect” value (30 µM, 30.03 µM) is reported as -4.937%.
In the case of `CN(C)CCN(Cc1ccccn1)Cc1ccnn1C1CCCCO1.O=C(O)CC(O)(CC(=O)O)C(=O)O` (configuration not stated), the “Percent Effect” value (30.3 µM, […]) is reported as -14.13%.
In the case of `Cn1nnc2c1C(COCC1CC1)CN(Cc1ccoc1)C2.O=C(O)C(F)(F)F` (configuration not stated), the “Percent Effect” value (30 µM, 30.03 µM) is reported as 5.795%.
With `Cc1cc(C)nc(N2Cc3cnn(Cc4ccc(F)cc4)c3C2)n1` the “Percent Effect” value (30 µM, 30.03 µM) was 3.465%.
`Cc1ccnc(N2Cc3cnn(Cc4ccc(F)cc4)c3C2)n1` was tested, and the “Percent Effect” value (30 µM, 30.03 µM) was -9.847%.
In the case of `CCNc1ccnc(N2Cc3cnn(Cc4ccc(F)cc4)c3C2)n1`, the “Percent Effect” value (30 µM, 30.03 µM) is reported as 57.35%.
`Cc1nc(N2Cc3cnn(Cc4ccc(F)cc4)c3C2)no1` was tested, and the “Percent Effect” value (30 µM, 30.03 µM) was 12.66%.
With `CNc1cc(C)nc(N2Cc3cnn(Cc4ccc(F)cc4)c3C2)n1` the “Percent Effect” value (30 µM, 30.03 µM) was 98.86%.
In the case of `Fc1ccc(Cn2ncc3c2CN(c2ncccn2)C3)cc1`, the “Percent Effect” value (30 µM, 30.03 µM) is reported as 2.324%.
`CC(C)c1nn(C)c(Cl)c1CNCc1ccc(N(C)C)nc1.Cl` was tested, and the “Percent Effect” value (30.3 µM, […]) was 12.78%.
In the case of `CC(C)CN1CCC2(CCN(Cc3ccc(F)cc3)CC2)C1=O.O=C(O)C(F)(F)F`, the “Percent Effect” value (30.3 µM, […]) is reported as 15.86%.
In the case of `Cc1cccc(CN2CCCC2c2cccc(Nc3nccs3)n2)c1` (configuration not stated), the “Percent Effect” value (30.3 µM, […]) is reported as 33.44%.
For `Cc1cccc(CN2CCCCC2c2n[nH]cc2-c2cc(C)no2)c1.Cl` (configuration not stated), the “Percent Effect” value (30.3 µM, […]) was 54.66%.
With `Cc1cccc(CN2CCCC2c2cccc(CCC(=O)O)n2)c1` (configuration not stated) the “Percent Effect” value (30.3 µM, […]) was -27.55%.
For `Cc1cc(C2CCCN2Cc2cc(-c3ccco3)on2)on1` (configuration not stated), the “Percent Effect” value (30 µM, 30.03 µM) was -36.29%.
With `Cc1nccc(C2CCCCN2Cc2cccc(F)c2)n1` (configuration not stated) the “Percent Effect” value (30.3 µM, […]) was -5.435%.
In the case of `Cc1nc(C2CN(Cc3ccccc3C)CCO2)no1` (configuration not stated), the “Percent Effect” value (30.3 µM, […]) is reported as -23.18%.
`CN(CC1(O)CCCN(c2ccccn2)C1)C(=O)CCc1cccs1` (configuration not stated) was tested, and the “Percent Effect” value (30.3 µM, […]) was 19.98%.
For `Cc1ccc(CN(CCCN2CCOCC2)Cc2cnn(C)c2)o1.O=C(O)CC(O)(CC(=O)O)C(=O)O`, the “Percent Effect” value (30.3 µM, […]) was -8.498%.
For `Cc1nc(-c2ccc(CO)cc2)cc(C2CCNCC2)n1.Cl`, the “Percent Effect” value (30.3 µM, […]) was -17.1%.
`Cc1nc(-c2cc(C(=O)NCCN3CCOCC3)c3ccccn23)cs1.O=C(O)C(F)(F)F` was tested, and the “Percent Effect” value (30 µM, 30.03 µM) was -1.462%.
With `O=C(c1cc2ccccc2[nH]1)N1CCC(Nc2cccnn2)CC1` the “Percent Effect” value (30.3 µM, […]) was -25.8%.
For `CCCC(=O)N(CCCN1CCOCC1)c1nc2c(C)c(C)ccc2s1.Cl`, the “Percent Effect” value (30.3 µM, […]) was 27.33%.
With `Cc1nc(C)n(CC2CCCN(Cc3nnc(C(C)(C)C)o3)C2)n1` (configuration not stated) the “Percent Effect” value (30 µM, 30.03 µM) was 14.46%.
`COc1ccc(-c2cc(CN)nc3ccnn23)cc1.Cl` was tested, and the “Percent Effect” value (30.3 µM, […]) was -10.95%.
In the case of `Cc1cc(N(C)C)cc(C2CCN(S(=O)(=O)c3cccnc3)C2)n1` (configuration not stated), the “Percent Effect” value (30.3 µM, […]) is reported as -0.05808%.
`COc1ccc(NC(=O)c2cnc(C3CCN(C)CC3)nc2C)cc1` was tested, and the “Percent Effect” value (30.3 µM, […]) was -7.704%.
`O=C(Nc1ccncc1)NC1CCN(c2ccccc2OC(F)F)C1` (configuration not stated) was tested, and the “Percent Effect” value (30 µM, 30.03 µM) was 57.33%.
For `CC(C)Oc1cc(N2CC[C@H](CO)[C@@H](O)C2)nc(N)n1`, the “Percent Effect” value (30 µM, 30.03 µM) was -21.24%.
`CC(C)n1nc(CN2CCCCC2)c2c1CN(C(=O)c1ccno1)C2.O=C(O)C(F)(F)F` was tested, and the “Percent Effect” value (30.3 µM, […]) was -65.47%.
With `CN(C)c1ccc(-c2cc(C(=O)O)cc(S(=O)(=O)NC3CC3)c2)cc1` the “Percent Effect” value (30 µM, 30.03 µM) was 102.4%.
With `CC(C)CN1CCC(NC(=O)c2ccc(F)cc2Cl)CC1` the “Percent Effect” value (30 µM, 30.03 µM) was -22.52%.
`O=C(O)c1ccccc1-c1c(-c2ccccc2)ncn1C[C@H]1CCCN1` was tested, and the “Percent Effect” value (30 µM, 30.03 µM) was 7.799%.
With `CC(Nc1c(F)cc(C#N)cc1F)c1cccc(S(N)(=O)=O)c1` (configuration not stated) the “Percent Effect” value (30 µM, 30.03 µM) was 39.53%.
For `CNc1cc(C)nc(N2C[C@H](C3CC3)[C@@H](N)C2)n1`, the “Percent Effect” value (30 µM, 30.03 µM) was 85.5%.
For `Cc1cc(N2C[C@H](C3CC3)[C@@H](N)C2)nc(N2CCCCC2)n1`, the “Percent Effect” value (30 µM, 30.03 µM) was -8.75%.
For `CC[C@H](C)[C@H](N)C(=O)N1CC(=O)c2sc(Nc3ccc(F)cc3)nc2C1`, the “Percent Effect” value (30.3 µM, […]) was 54.3%.
`CCCc1nnc(NCCc2noc(C3CCCC3)n2)o1` was tested, and the “Percent Effect” value (30 µM, 30.03 µM) was -39.45%.
For `CN(CCc1ccccn1)C(=O)c1cccs1.Cl`, the “Percent Effect” value (30 µM, 30.03 µM) was -41.89%.
With `CNC(=O)Nc1cc(-c2ccccc2C)nn1CCO` the “Percent Effect” value (30 µM, 30.03 µM) was -25.05%.
With `CC1=CC[C@@H]2CN(C(=O)c3ccc(-c4nc[nH]n4)cc3)C[C@@H]2C1` the “Percent Effect” value (30 µM, 30.03 µM) was 36.48%.
`COCCC(=O)N[C@H]1CC[C@H](Nc2nccc(-c3ccncc3)n2)C1` was tested, and the “Percent Effect” value (30 µM, 30.03 µM) was -1.414%.
In the case of `CCCn1c(=O)n(CCC(=O)N(C)Cc2ccc(C)o2)c2ccccc21`, the “Percent Effect” value (30 µM, 30.03 µM) is reported as -21.38%.
